According to PubChem BioAssay (Tox21):
Values joined by “and” are separate entries in the source; they are usually repeats but may differ in a detail not shown here. Equal values may be shown once. Records with an inconclusive call do not appear. Some structures have more than one record in an assay (separate samples or runs), and their calls can disagree. Active and inactive are the calls of the source. Unless noted, calls come from the whole dose curve.

Assays:
[1] = Nuclear factor erythroid 2-related factor 2/antioxidant responsive element (Nrf2/ARE) small molecule agonists: qHTS cell viability counter screen in human keratinocytes (AID 1919968; active = well fitted curve in the direction sought with a large enough effect in the repeat runs; an effect the other way counts as inactive or inconclusive; note: nearly all actives have a fitted effect of over 55% in size)
How it was run: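 Measured as CellTiter-Fluor fluorescence, this readout tracks cytotoxicity in the same wells as the ARE-luciferase screen. HaCaT reporter cells (1,500/well) received compounds after a 5 h pre-incubation and were exposed for 23 h.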

[2] = Nuclear factor erythroid 2-related factor 2/antioxidant responsive element (Nrf2/ARE) small molecule agonists: luciferase reporter gene qHTS assay in human keratinocytes (AID 1919969); note: nearly all actives have a fitted effect of over 35% in size; note: potency is the fitted concentration of half-maximal effect
[3] = biological target: Gonadotropin-releasing hormone receptor (Homo sapiens) (UniProt P30968); assay: Human gonadotropin-releasing hormone receptor (GnRHR) small molecule agonists, calcium flux assay in GnRHR-HEK293 cells (AID 1920063); note: nearly all actives have a fitted effect of over 35% in size
How it was run: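 Fluorescence kinetics (480 nm excitation, 540 nm emission; 3 min, 1 s steps) report calcium mobilisation in human GnRHR-HEK293 cells in agonist mode. Dye incubation: 1 h, 37 C.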

[4] = biological target: KiSS-1 receptor (Homo sapiens) (UniProt Q969F8); assay: Human kisspeptin (KISS1R) small molecule agonists, calcium flux assay in KISS1R-HEK293 cells (AID 1920064; active = well fitted curve in the direction sought with a large enough effect in the repeat runs; an effect the other way counts as inactive or inconclusive)
How it was run: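 Measures KISS1R agonism through calcium-sensitive dye fluorescence in stably transfected HEK293 cells, read for 3 min after pin-tool compound delivery; 15-point titrations in triplicate.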

[5] = G protein-coupled receptor (GPCR) small molecule agonists, calcium flux assay: HEK293 wild type cell line counter screen (AID 1920065)
How it was run: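 Readout: fluorescence at 480 nm excitation/540 nm emission, sampled at 1 s intervals for 3 min. Cells had been cultured 18 h, then dye-loaded 1 h at 37 C before compound or ATP addition.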

[6] = p53 small molecule agonists, cell-based qHTS assay with human liver microsomes (AID 1963577);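 note: p53 response element beta-lactamase reporter cells with liver microsomes plus NADPH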
How it was run: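 Cells carrying a p53-responsive bla reporter were rested 5 h (37 C, 5% CO2) before compound transfer. Human liver microsomes plus NADPH, 0.5 mg/mL final apiece, supplied metabolism during the 16 h 37 C exposure.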

[7] = p53 small molecule agonists, cell-based qHTS assay with human liver microsomes: qHTS cell viability counter screen (AID 1963579); note: nearly all actives have a fitted effect of over 45% in size
How it was run: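 Seed p53RE-bla cells at 4,000 per well; incubate 5 h at 37 C; add compound, human liver microsomes and NADPH; incubate 16 h at 37 C; add CellTiter-Glo; after 30 min at room temperature, read luminescence.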

[8] = p53 small molecule agonists, cell-based qHTS assay with rat liver microsomes: qHTS cell viability counter screen (AID 1963580); note: nearly all actives have a fitted effect of over 45% in size
How it was run: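 p53RE-bla HCT-116 cells (4,000/well) rested 5 h at 37 C, then given Tox21 compounds in DMSO with rat liver microsomes (0.5 mg/mL final) plus NADPH (0.5 mg/mL final) for 16 h at 37 C. Viability read by CellTiter-Glo luminescence after 30 min at room temperature.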

[9] = p53 small molecule agonists, cell-based qHTS assay: qHTS cell viability counter screen (AID 1963581); note: nearly all actives have a fitted effect of over 45% in size
How it was run: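 In the same plates used for the p53 bla reporter, HCT-116 cells given compounds for 16 h at 37 C received CellTiter-Glo; luminescence was recorded 30 min later at room temperature.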

[10] = p53 small molecule agonists, cell-based qHTS assay (AID 1963582; active = well fitted activation curve with a large enough effect in the signal ratio in the repeat runs, not every such curve was filed as active; the % refers to the signal ratio)
How it was run: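 Compounds are pin-transferred in DMSO onto p53RE-bla cells and incubated 16 h at 37 C. The B/G FRET beta-lactamase substrate is then applied for 2 h at RT and fluorescence recorded.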

[11] = biological target: 5-hydroxytryptamine receptor 2A (Homo sapiens) (UniProt P28223); assay: 5-hydroxytryptamine receptor 2A (HTR2A) small molecule antagonists, cell-based qHTS assay (AID 1963586); note: nearly all actives have a fitted effect of over 45% in size; note: potency is the fitted concentration of half-maximal effect
How it was run: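 Antagonist-mode intracellular calcium assay: DOI (4 nM) added after 5 min compound pre-incubation at room temperature to dye-loaded HTR2A-CHO cells. Fluorescence followed for 3 min, sampled every second.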

[12] = biological target: 5-hydroxytryptamine receptor 2A (Homo sapiens) (UniProt P28223); assay: 5-hydroxytryptamine receptor 2A (HTR2A) small molecule agonists, cell-based qHTS assay (AID 1963587); note: nearly all actives have a fitted effect of over 30% in size
How it was run: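 HTR2A-CHO cells, plated 18 h at 37 C/5% CO2, dye-loaded 1 h at 37 C; compounds in DMSO added by pin tool (agonist mode). Intracellular calcium flux read as kinetic fluorescence on FDSS over 2 min at 1 s intervals.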

[13] = biological target: Muscarinic acetylcholine receptor M1 (Homo sapiens) (UniProt P11229); assay: Cholinergic receptor muscarinic 1 (CHRM1) small molecule antagonists, cell-based qHTS assay (AID 1963588); note: nearly all actives have a fitted effect of over 40% in size; note: potency is the fitted concentration of half-maximal effect
How it was run: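 CHRM1-CHO calcium-flux assay, antagonist mode. Cells were seeded 18 h, dye-loaded 1 h at 37 C and given compound for 5 min at RT, then acetylcholine was added at 50nM. FDSS fluorescence was read 3 min; 15 concentrations, three runs.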

[14] = biological target: Muscarinic acetylcholine receptor M1 (Homo sapiens) (UniProt P11229); assay: Cholinergic receptor muscarinic 1 (CHRM1) small molecule agonists, cell-based qHTS assay (AID 1963589); note: nearly all actives have a fitted effect of over 35% in size
How it was run: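 Each compound was tested at 15 concentrations across three independent runs on dye-loaded CHO cells stably expressing human CHRM1, reading intracellular calcium fluorescence kinetically at 1 sec intervals.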

[15] = cAMP Responsive Elements (CRE) small molecule agonists, cell-based qHTS assay (AID 1963590)
How it was run: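 Cell line: CRE-bla HEK 293T; medium DMEM/10% dialyzed FBS/0.1 mM NEAA/1 mM pyruvate/25 mM HEPES; 3 h compound exposure; beta-lactamase FRET readout after 2 h substrate loading at RT.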

[16] = cAMP Responsive Elements (CRE) small molecule antagonists, cell-based qHTS assay (AID 1963591; active = well fitted inhibition curve with a large enough effect in the signal ratio in the repeat runs, not every such curve was filed as active; the % refers to the signal ratio)
How it was run: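 Inhibition of NKH477-driven (0.25 uM final) CRE-beta-lactamase signal in HEK293T cells, 3 h compound exposure at 37 °C, detected by FRET substrate fluorescence.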

[17] = biological target: Beta-2 adrenergic receptor (Homo sapiens) (UniProt P07550); assay: Adrenergic beta2 receptor (ADRB2) small molecule antagonists, cell-based qHTS assay (AID 1963592); note: series mostly up to about 92 µM; nearly all actives have a fitted effect of over 50% in size
How it was run: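 Cells (CHO, stable ADRB2 overexpression) incubated 18-20hr at 37C; compounds added from DMSO; agonist mix (1nM isoproterenol, 100uM IBMX, 25uM Ro-20-1724) added; 0.5hr RT; d2-cAMP and anti-cAMP-cryptate added; 1hr RT; 665/615 nm read.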

[18] = biological target: D(2) dopamine receptor (Homo sapiens) (UniProt P14416); assay: Dopamine D2 receptor (DRD2) small molecule agonists, cell-based qHTS assay (AID 1963594); note: nearly all actives have a fitted effect of over 35% in size
How it was run: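 HEK293 cells stably expressing DRD2 were cultured 24 h at 37 C, then given Ro20-1724 (0.1 mM final) and compounds for 10 min at room temperature. NKH477 (200nM) was then added for 30 min. cAMP was read by HTRF.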

[19] = biological target: D(2) dopamine receptor (Homo sapiens) (UniProt P14416); assay: Dopamine D2 receptor (DRD2) small molecule antagonists, cell-based qHTS assay (AID 1963595; active = well fitted inhibition curve with a large enough effect in the signal ratio in the repeat runs, with a control signal flat; the % refers to the signal ratio)
How it was run: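 Cells were plated and grown for 24 h at 37 °C. Ro20-1724 (0.1 mM final) went in first, then compound for 10 min. NKH477 (200 nM) with quinpirole (12 nM) followed for 30 min at RT, then HTRF detection reagents for 1 h.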

Measured: Potency

Chain of 5-hydroxytryptamine receptor 2A (Homo sapiens) (P28223 whole entry, looked up): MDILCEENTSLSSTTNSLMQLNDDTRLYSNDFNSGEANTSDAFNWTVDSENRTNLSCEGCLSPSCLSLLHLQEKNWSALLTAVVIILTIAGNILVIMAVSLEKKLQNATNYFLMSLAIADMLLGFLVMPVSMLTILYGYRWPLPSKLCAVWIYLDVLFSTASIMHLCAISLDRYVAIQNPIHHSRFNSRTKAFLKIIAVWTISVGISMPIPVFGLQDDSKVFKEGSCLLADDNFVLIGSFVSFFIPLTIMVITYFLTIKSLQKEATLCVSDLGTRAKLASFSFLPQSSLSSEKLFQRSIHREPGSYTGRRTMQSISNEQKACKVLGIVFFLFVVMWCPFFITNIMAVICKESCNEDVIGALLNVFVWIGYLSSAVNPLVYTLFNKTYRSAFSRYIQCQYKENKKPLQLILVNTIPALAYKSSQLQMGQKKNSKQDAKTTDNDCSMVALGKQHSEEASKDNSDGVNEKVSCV
Chain of Beta-2 adrenergic receptor (Homo sapiens) (P07550 whole entry, looked up): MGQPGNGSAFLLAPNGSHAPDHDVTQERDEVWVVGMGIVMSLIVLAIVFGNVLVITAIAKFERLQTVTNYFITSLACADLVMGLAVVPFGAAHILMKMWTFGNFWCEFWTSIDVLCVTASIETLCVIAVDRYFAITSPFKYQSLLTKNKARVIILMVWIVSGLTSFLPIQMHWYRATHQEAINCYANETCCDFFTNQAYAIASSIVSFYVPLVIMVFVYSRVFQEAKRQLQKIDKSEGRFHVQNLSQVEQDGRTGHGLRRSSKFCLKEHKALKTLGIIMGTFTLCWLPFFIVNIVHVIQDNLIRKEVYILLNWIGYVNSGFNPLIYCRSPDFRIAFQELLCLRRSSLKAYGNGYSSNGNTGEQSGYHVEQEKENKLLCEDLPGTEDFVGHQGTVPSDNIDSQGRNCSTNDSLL
Chain of D(2) dopamine receptor (Homo sapiens) (P14416 whole entry, looked up): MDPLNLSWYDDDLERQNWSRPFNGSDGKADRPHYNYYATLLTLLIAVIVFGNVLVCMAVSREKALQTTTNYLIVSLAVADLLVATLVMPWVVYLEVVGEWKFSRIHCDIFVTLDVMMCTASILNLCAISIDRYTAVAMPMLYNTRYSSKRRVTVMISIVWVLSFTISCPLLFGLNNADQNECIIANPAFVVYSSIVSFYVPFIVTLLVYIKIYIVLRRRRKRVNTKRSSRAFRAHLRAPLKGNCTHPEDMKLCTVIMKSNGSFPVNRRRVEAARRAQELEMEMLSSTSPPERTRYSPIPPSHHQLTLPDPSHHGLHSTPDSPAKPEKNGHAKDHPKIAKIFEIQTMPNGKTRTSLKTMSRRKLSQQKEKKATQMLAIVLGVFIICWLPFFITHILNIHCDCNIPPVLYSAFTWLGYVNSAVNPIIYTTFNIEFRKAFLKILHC
Chain of KiSS-1 receptor (Homo sapiens) (Q969F8 whole entry, looked up): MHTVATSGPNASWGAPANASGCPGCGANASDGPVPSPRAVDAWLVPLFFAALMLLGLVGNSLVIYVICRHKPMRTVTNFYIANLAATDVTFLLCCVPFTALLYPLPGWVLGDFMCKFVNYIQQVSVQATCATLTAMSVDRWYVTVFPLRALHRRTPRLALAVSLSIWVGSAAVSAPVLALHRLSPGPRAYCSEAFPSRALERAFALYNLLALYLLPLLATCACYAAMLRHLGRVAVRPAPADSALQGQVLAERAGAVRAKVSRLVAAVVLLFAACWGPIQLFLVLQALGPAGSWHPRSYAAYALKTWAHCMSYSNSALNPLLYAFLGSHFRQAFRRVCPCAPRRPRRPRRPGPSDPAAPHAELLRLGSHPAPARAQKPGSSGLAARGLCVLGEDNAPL
Chain of Muscarinic acetylcholine receptor M1 (Homo sapiens) (P11229 whole entry, looked up): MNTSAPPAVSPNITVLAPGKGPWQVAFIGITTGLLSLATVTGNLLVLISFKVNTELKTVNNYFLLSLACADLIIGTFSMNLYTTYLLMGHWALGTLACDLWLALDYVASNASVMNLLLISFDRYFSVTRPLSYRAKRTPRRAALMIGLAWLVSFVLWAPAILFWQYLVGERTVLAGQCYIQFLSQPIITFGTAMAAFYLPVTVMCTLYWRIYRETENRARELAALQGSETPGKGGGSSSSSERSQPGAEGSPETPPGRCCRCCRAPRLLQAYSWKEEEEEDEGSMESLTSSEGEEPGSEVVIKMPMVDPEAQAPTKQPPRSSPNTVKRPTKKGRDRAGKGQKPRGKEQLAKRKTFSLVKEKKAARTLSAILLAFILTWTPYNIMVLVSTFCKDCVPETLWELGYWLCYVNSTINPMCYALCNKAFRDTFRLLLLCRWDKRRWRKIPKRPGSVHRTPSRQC
Chain of Gonadotropin-releasing hormone receptor (Homo sapiens) (P30968 whole entry, looked up): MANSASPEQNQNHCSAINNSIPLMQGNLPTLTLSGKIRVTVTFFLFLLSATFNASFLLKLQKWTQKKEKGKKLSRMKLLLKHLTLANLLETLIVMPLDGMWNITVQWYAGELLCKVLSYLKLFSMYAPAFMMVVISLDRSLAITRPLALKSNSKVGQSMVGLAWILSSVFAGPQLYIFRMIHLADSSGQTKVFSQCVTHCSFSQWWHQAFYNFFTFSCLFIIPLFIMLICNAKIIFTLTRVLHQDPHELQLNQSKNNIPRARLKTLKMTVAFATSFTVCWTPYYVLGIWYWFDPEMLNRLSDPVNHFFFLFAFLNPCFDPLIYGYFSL

C[C@H]1C[C@@H](O)CC(C)(C)C1
inactive: [1] | [2] | [3] | [4] | [5] | [6] | [7] | [8] | [9] | [10] | [11] | [12] | [13] | [14] | [15] | [16] | [17] | [18] | [19]

O=C(O)c1ccc(OCCN2CCCCC2)cc1
inactive: [1] | [2] | [3] | [4] | [5] | [6] | [7] | [8] | [9] | [10] | [11] | [13] | [14] | [15] | [16] | [17] | [18] | [19]

COc1ccc(-c2coc3cc(O)cc(O)c3c2=O)cc1
inactive and 33.4 µM (active): [11]
inactive: [1] | [2] | [3] | [4] | [5] | [6] | [7] | [8] | [9] | [10] | [12] | [13] | [14] | [18] | [19]

CCCCCCCCCCCC[N+](C)(C)CCCS(=O)(=O)[O-]
active: [13] 33.8 µM
inactive: [1] | [2] | [3] | [4] | [5] | [6] | [7] | [8] | [9] | [10] | [11] | [12] | [14] | [15] | [16] | [17] | [18] | [19]

ON=C1CCCCC1
inactive and 68.6 µM (active): [2]
inactive: [1] | [3] | [4] | [5] | [6] | [7] | [8] | [9] | [10] | [11] | [12] | [13] | [15] | [16] | [17] | [18] | [19]

C/C=C/C(=O)CCCC
inactive: [1] | [2] | [3] | [4] | [5] | [6] | [7] | [8] | [9] | [10] | [11] | [12] | [13] | [14] | [15] | [17] | [18] | [19]

C(/C=C/C=C/Nc1ccccc1)=Nc1ccccc1
inactive: [1] | [2] | [3] | [4] | [5] | [6] | [7] | [8] | [9] | [10] | [11] | [12] | [13] | [15] | [16] | [18] | [19]

O=C(O)C[C@H](NC(=O)OCc1ccccc1)C(=O)O
inactive: [1] | [2] | [3] | [4] | [5] | [6] | [7] | [8] | [9] | [10] | [11] | [12] | [13] | [14] | [15] | [16] | [17] | [18] | [19]

C/C=C(\C)C(=O)OCc1ccccc1
inactive: [1] | [2] | [3] | [4] | [5] | [6] | [7] | [8] | [9] | [10] | [11] | [12] | [13] | [14] | [15] | [16] | [17] | [18]

CC(=O)OCCOCCOCCOC(C)=O
inactive: [1] | [2] | [3] | [4] | [5] | [6] | [7] | [8] | [9] | [10] | [11] | [12] | [13] | [14] | [15] | [16] | [17] | [18] | [19]

Cc1ccc2c(c1)OCC(=O)CO2
inactive: [1] | [2] | [3] | [4] | [5] | [6] | [7] | [8] | [9] | [10] | [11] | [12] | [13] | [14] | [15] | [16] | [17] | [18]

CN1[C@@H]2CC[C@H]1CC(NC(=O)n1c(=O)[nH]c3ccccc31)C2 (some centres undefined)
inactive: [1] | [2] | [3] | [4] | [5] | [6] | [7] | [8] | [9] | [10] | [11] | [12] | [14] | [15] | [16] | [17] | [18] | [19]

c1ccc(CCc2ccccc2)cc1
inactive: [1] | [2] | [3] | [4] | [5] | [6] | [7] | [8] | [9] | [10] | [11] | [12] | [14] | [15] | [16] | [17] | [18] | [19]

CCc1cnc(C(=O)O)c(C(=O)O)c1
inactive: [1] | [2] | [3] | [4] | [5] | [6] | [7] | [8] | [9] | [10] | [11] | [12] | [13] | [14] | [15] | [16] | [17] | [18] | [19]
